Compound activity deposited in PubChem BioAssay by National Center for Advancing Translational Sciences (NCATS).
Rows were chosen to be rich in hits. Some 1.3% of all compounds tested hit in one or more screens of this group.
RXFP1 ag: agonists of human relaxin receptor RXFP1; Q9HBX9; HEK293T-RXFP1 cAMP TR-FRET, 30 min; response scale: percent of porcine relaxin response, buffer zero; Potency, µM (series often up to 57.5 µM), actives largely listed as activators; 370,000 tested, 0.3% active; active = well fitted activation curve with a large enough effect; inconclusive = small, poorly fitted or top-dose-only effect; note: nearly all actives have a fitted effect of over 60% in size
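cAMP rise read by TR-FRET after 30 min, 37C compound exposure (up to 58 uM) in RXFP1-transfected HEK293 cells with Ro 20174 present. EC50 from Hill-equation fits, with 29 nM porcine relaxin as 100% and buffer as basal.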
gsp antagonist: gsp mutant antagonism; gsp-mutant cells, cAMP HTRF, 30 min; Potency, µM (titrated, usually from 76.9 µM), most hits filed as inhibitors; 340,000 tested, 0.4% active; AID 624288; calls by dose curve; cell line not stated here;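 note: intracellular cAMP measured with PDE inhibitor Ro 20-1724 present during compound exposure; nearly all actives have a fitted effect of over 65% in size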
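G418-selected cells were plated in DMEM/10% FBS for 16-24 h at 37C, then treated with compounds plus the PDE inhibitor […] (300 uM solution added) for 30 min at 37C. Intracellular cAMP was measured by HTRF after 30 min lysis at room temperature.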
pAkt inh: Akt phosphorylation inhibition. AID 651550. 360,000 tested, 0.32% active. Neuro2A IGF-stimulated pAkt S473 HTRF, 20 min; hits give low values. activity change, % for hits at 50 µM; in the data active = activity change below about -80%; inconclusive = mostly about -51% to -80%
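Neuro2A cells in DMEM with 0.5% FBS, overnight at 37 deg C, given compound at single 50 µM final, then IGF (6 nM final) for 20 min at 37 deg C. Lysed; phospho-Akt Ser473 by HTRF after 24 h, 665/615 ratio.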
gsp ag: agonists of gsp mutant (McCune-Albright syndrome); 340,000 tested, 0.13% active; AID 624287; gsp mutant cells, cAMP HTRF, 30 min; Potency, µM (top dose mostly 76.9 µM), usual class: activators; active = well fitted activation curve with a large enough effect; inconclusive = small, poorly fitted or top-dose-only effect, or another doubt; inactive = no such curve, though single readings can be large or run the other way; cell line not stated here;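 note: phosphodiesterase inhibitor Ro 20-1724 added with compounds to block cAMP breakdown; nearly all actives have a fitted effect of over 60% in size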
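Cells stably selected in G418 were plated at 2000/well, grown 16-24 hr, then given compounds in DMSO with the PDE inhibitor […] (300 uM solution added) for 30 min at 37C; cAMP was read by HTRF.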
RXFP1 antag: RXFP1 (human) relaxin receptor antagonism. HEK293-RXFP1, relaxin-stimulated cAMP HTRF, 30 min; hits give low values. AID 1259400. Q9HBX9. 350,000 tested, 0.59% active. activity change, negative = inhibition, % at 57.5 µM;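 active = activity change of -60% or lower, but not beyond a set lower limit; inconclusive = change between -60% and -40%, or beyond the set limit; inactive = change above -40%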
Numbers stand for hits; - = inactive; ? = inconclusive; . = no result shown; ! = not active in a repeat; [ ] = another dose, or the depositor's remark.

SMILES	RXFP1 ag	gsp antagonist	pAkt inh	gsp ag	RXFP1 antag
O=C(NCCOC(=O)c1ccc(Cl)c(S(=O)(=O)N2CCCCC2)c1)c1ccncc1	-	40µM	-	-	-
CCCCOC(=O)CCCCCCCCC(=O)OCCCC	.	.	.	.	-
CCOP(=O)(c1ccccc1)c1nc(-c2ccc(F)cc2)oc1N1CCCCC1 (stereo not given)	-	-	-130%	-	-
Cc1nn(S(=O)(=O)c2cccs2)c(C)c1Sc1ccc([N+](=O)[O-])cc1	-	25.1µM	-	-	-
CC1=C(C(=O)Nc2ccc(C(=O)N3CCN(c4cccc(Cl)c4)CC3)cc2)SCCO1	-	?	-	-	-
O=C1C(F)=CC(COC(c2ccccc2)(c2ccccc2)c2ccccc2)OC1n1cc(F)c(=O)[nH]c1=O (stereo not given)	.	-	-	-	-84
Cc1cc(NC(=O)CSc2nc3ccsc3c(=O)n2CCCCC(=O)O)no1	-	-	-	-	-
CC(CC(C#N)(c1ccccc1)C(C)C)N(C)C (stereo not given)	.	.	.	.	-
CC(OC(=O)CN(C)S(=O)(=O)c1ccc(Cl)cc1)C(=O)Nc1cccc(Cl)c1 (stereo not given)	-	40µM	-98%	-	-
O=C1C2C3C=CC(CC3)C2C(=O)N1c1ccc(F)cc1 (stereo not given)	-	-	-	-[15.4 µM]	-
Cc1ccc(-n2c(SCC(=O)Nc3cc(C)on3)nc3ccccc3c2=O)cc1	-	-	-85%	-	-
Cc1ccccc1CS(=O)(=O)c1nnc([C@H](Cc2ccccc2)NC(=O)OC(C)(C)C)o1	-	-	-	-	-66.7
COc1ccc(C)cc1NC(=O)COCc1cc(-c2ccc(F)cc2)on1	-	.	.	.	-
COc1ccccc1NC(=O)CSCc1cc(=O)c2cccc(Cl)c2[nH]1	-	.	.	.	-
CCOC(=O)CN1C(=O)C(C)(C)Oc2ccc(C(=O)NC(C)(C)CC)cc21	-	-	-111%	-	-
Cc1cc(Cl)ccc1OC(C)C(=O)Nc1ccc(C(=O)Nc2ccccc2C(=O)O)cc1 (stereo not given)	-	32µM	-	-	-
CCCCNC(=O)CSc1nc2cc3c(cc2c(=O)n1CCCC(=O)NCCc1ccc(OC)c(OC)c1)OCO3	-	-	-	-[15.4 µM]	-76!
CCOc1cc(C(=O)N(Cc2nc(-c3ccc(C)cc3)no2)C(C)C)cc(OCC)c1OCC	-	.	.	.	.
Cn1c(=O)cc(SCC(=O)N2CCN(c3ccccc3F)CC2)c2ccc(Cl)cc21	-	.	.	.	-
Cc1ccc(C(=O)CSc2nc3ccccc3c(=O)n2-c2ccccc2)s1	-	-	-100%	-	-
CN(C)c1nc(-c2cn(CCC#N)c3ccccc23)cs1	-	?	-	-[15.4 µM]	-81.9
CC(=O)Oc1c(I)cc(I)cc1C(=O)Nc1ccc(Cl)cc1	-	35µM	-	-[15.4 µM]	-96
CC(C)CCNC(=O)c1ccc2c(c1)ncn2C1CCCC1	-	7.9µM	-	-[15.4 µM]	-
C/C(=N/O)c1cc(C(C)(C)C)c(O)c(C(C)(C)C)c1	-	-	-122%	-	-
COc1ccc(Cl)cc1C(=O)Nc1ccc(NC(=O)C(C)C)cc1	-	-	-	?	-
SMILES	RXFP1 ag	gsp antagonist	pAkt inh	gsp ag	RXFP1 antag
O=C(Nc1ccc(Cl)cn1)C1C(c2ccccc2)C1(Cl)Cl (stereo not given)	-	-	-	-[15.4 µM]	-98
O=C(Nc1cccc([N+](=O)[O-])c1)c1ccc2nc(N3C(=O)CCC3=O)sc2c1	-	?	.	-	-
COc1ccc(C2=Nc3ccc(OC(F)(F)F)cc3NC(c3cccnc3)=N2)cc1	-	.	.	.	-
Cc1ccc(Cl)cc1N1CCN(C(=O)c2cnc(N3CCOCC3)c3ccccc23)CC1	-	.	.	.	-82
Nc1ccc(C2CCCc3nonc32)c2nonc12 (stereo not given)	-	-	-113%	-	-
COC(=O)c1ccccc1NC(=O)Cn1cnc2c1c(=O)n(C)c(=O)n2C	.	-	-	-[15.4 µM]	-
Cc1cccc(CC(Cc2nc3ccccc3[nH]2)c2nc3ccccc3[nH]2)c1 (stereo not given)	-	?	.	-	-
CCOc1cc(/C=N/NC(=O)c2ccccc2OCc2ccc(F)cc2)ccc1O	-	35µM	-	?	-
COc1ccc(C(=O)NCC(=O)OCC(=O)NC(=O)c2ccc(C(C)(C)C)cc2)cc1OC	-	50µM	-	-	-
CCc1cc(-c2n[nH]c(=S)n2-c2cccc(C)c2)cs1	-	-	-	-	-
CCOc1ccc(Br)cc1C1C(C(=O)Nc2ccccc2OC)=C(C)Nc2nnnn21 (stereo not given)	-	.	.	.	-
COc1cccc(/C=N/NC(=O)Cn2cnc3c2c(=O)n(C)c(=O)n3C)c1OC	18µM	-	-	-[15.4 µM]	-
CCCCCCCCCn1c2c(c(=N)c3c1CCC3)CCC2	-	-	-	-[15.4 µM]	-70
CC(C)(C)c1csc(NC(=O)c2ccccc2O)n1	-	-	-	-[15.4 µM]	-
